PubChem BioAssay (NCI)
About 83,000 compounds went through this panel and 20% of them were active in at least one assay; those are over-represented in the sample as a whole.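 Compound tested at a single concentration for 48 hours in 96-well plates; a percent growth value below 10 was scored as active.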 Values without a mark were called inactive. Activity calls are given as the source filed them.

Legend:
Assay in all cases: NCI-60 one-dose screen, 48 h (100 = growth as untreated, 0 = no growth, -100 = all killed)
[1] = test system: SR leukemia; conditions: 10 µM unless noted
[2] = test system: RPMI-8226 leukemia; conditions: 10 µM unless noted
[3] = test system: OVCAR-8 ovarian; conditions: 10 µM unless noted
[4] = test system: OVCAR-5 ovarian; conditions: 10 µM unless noted
[5] = test system: OVCAR-4 ovarian; conditions: 10 µM unless noted
[6] = test system: SK-OV-3 ovarian; conditions: 10 µM unless noted
[7] = test system: IGROV1 ovarian; conditions: 10 µM unless noted
[8] = test system: OVCAR-3 ovarian; conditions: 10 µM unless noted
[9] = test system: HS 578T breast; conditions: 10 µM
[10] = test system: NCI/ADR-RES ovarian; conditions: 10 µM unless noted
[11] = test system: T-47D breast; conditions: 10 µM unless noted
[12] = test system: BT-549 breast; conditions: 10 µM unless noted
[13] = test system: MDA-MB-435 melanoma; conditions: 10 µM unless noted
[14] = test system: SW-620 colon; conditions: 10 µM unless noted
[15] = test system: MCF7 breast; conditions: 10 µM unless noted
[16] = test system: HCT-116 colon; conditions: 10 µM unless noted
[17] = test system: HCC-2998 colon; conditions: 10 µM unless noted
[18] = test system: KM12 colon; conditions: 10 µM unless noted

Row | Structure (SMILES) | growth [1] | growth [2] | growth [3] | growth [4] | growth [5] | growth [6] | growth [7] | growth [8] | growth [9] | growth [10] | growth [11] | growth [12] | growth [13] | growth [14] | growth [15] | growth [16] | growth [17] | growth [18]
1 | CC(C)CC(NC(=O)OCC1c2ccccc2-c2ccccc21)C(=O)O (configuration not stated) | 93.7% | 101% | 122% | 101% | 102% | 95% | 91% | 115% | 115% | 107% | 95.8% | 97% | 93.7% | 116% | 89.4% | 103% | 112% | 106%
2 | N#Cc1c(N)c(C(=O)c2ccc3c(c2)OCCO3)n2c1CCCC2 | -20% (active) | 4.91% (active) | 31.5% | 57.9% | 81.2% | 31.3% | 10.8% | -3.73% (active) | 36.3% | 8.36% (active) | 29.2% | 52.9% | -48.8% (active) | 19.3% | 18.1% | 18.6% | 59.6% | 24.1%
3 | Oc1[nH]c2ccccc2c1/C=c1/ccc2c(c1)N=C(c1ccc(C(F)(F)F)cc1)N=2 | 12.1% | 35.6% | 70.5% | 72.3% | 69.1% | 82.7% | 41.3% | 25.8% | 49.1% | 69.1% | 35.1% | 43.3% | 32.5% | – | 37% | 39.5% | 61.4% | 31.6%
4 | CCc1ccc2c(c1)N(CCO)C1=C(C(=O)OC1)C2c1cccc(Cl)c1 (configuration not stated) | 20.2% | 20.3% | 27% | 30.3% | 63.8% | 27.2% | 31.2% | -35.9% (active) | 7.46% (active) | 8.16% (active) | 52.1% | 42.1% | -57.3% (active) | 26% | 24.5% | 15.3% | – | 13.4%
5 | CCCc1n(Cc2ccc3ccccc3n2)cc[n+]1Cc1ccc2ccccc2c1 | -0.784% (active) | -7.06% (active) | 10.8% | 5.17% (active) | 5.87% (active) | 0.843% (active) | 3.66% (active) | -4% (active) | 24.4% | 95.7% | -2.95% (active) | -3.95% (active) | -6.36% (active) | 15% | 2.91% (active) | 1.31% (active) | 12.5% | -4.46% (active)
6 | Cc1n(Cc2ccc3ccccc3n2)cc[n+]1Cc1ccc2ccccc2n1 | 48.8% | 24.6% | 97.9% | 83.4% | 24.1% | 91.1% | 64.4% | 54.8% | 92.1% | 98.7% | 27.2% | 72.8% | 63% | – | 61.5% | 83.3% | 62.8% | 50.6%
7 | COc1ccc(Nc2ncccc2C(=O)NCc2cn(Cc3cc(OC)cc(OC)c3)nn2)cc1 | 84.8% | 99.8% | 97.6% | 106% | 98% | 98.7% | 113% | 96.5% | 86.2% | 89.7% | 93.6% | 98.4% | 106% | – | 104% | 94.8% | 103% | 102%
8 | CCCc1cc2c(cc1CN(Cc1cc3c(cc1CCC)OCO3)C(=N)OCC)OCO2 | 91.2% | 55.2% | 82.4% | 98.9% | 77.9% | 92.7% | 63.3% | 69.1% | 73.1% | 91.2% | 84.7% | 80.4% | 103% | 81% | 86.5% | 41.2% | 90.5% | 92.8%
9 | Cc1ccc(CSCc2ccc(C(=O)NC3CC3)o2)cc1 | 18.2% | 52.1% | 72% | 76.3% | 69.1% | 108% | 89.2% | 74.6% | 92.2% | 64.3% | 48.4% | 97.9% | 77.7% | – | 25% | 81.1% | 31.6% | 46.4%
10 | CNC(=O)c1cc(Oc2ccc(NC(=O)c3nc(S(C)(=O)=O)n(C)c3-c3ccc(F)cc3)cc2)ccn1 | 60.2% | 55.6% | 75.8% | 104% | 67.1% | 58.9% | 54.3% | 69.6% | 76.9% | 77.8% | 61.5% | 80.6% | 79.4% | 72.1% | 79% | 64.2% | 93.8% | 21.9%
11 | Clc1cc(Br)ccc1-c1ccc(CNCC2CCNCC2)o1 | 17.2% | 43.8% | 33.6% | 84.8% | -40.7% (active) | 67.2% | 53.8% | 14% | 62.4% | 54.7% | 43.8% | 77.9% | 52.9% | 24.5% | 39.7% | 40.9% | 88.2% | 53.9%
12 | Nc1ccc(N(O)/C=C2\C=CC=CC2=O)cc1N | 95.3% | 52.8% | 95.4% | 71.1% | 99.6% | 107% | 80.2% | 89.1% | 94.2% | 82% | 78.8% | 103% | 97.7% | – | 115% | 85.1% | 93.4% | 83.3%
13 | CN=C1C=C/C(=N/N=c2/ccn(O)cc2C)C=C1C | 90.5% | 77.1% | 94.2% | 83.2% | 97.5% | 102% | 129% | 117% | 110% | 97.4% | 90.1% | 107% | 102% | – | 81% | 90.9% | 91.7% | –
14 | CN1CCN(Cc2ccc(NC(=O)c3cccc(C#Cc4cnc(N)c5ncccc45)c3F)cc2C(F)(F)F)CC1 | -3.15% (active) | -9.88% (active) | -49.3% (active) | -5.62% (active) | 49.6% | 22.3% | 24.5% | 73.2% | 18% | 61.3% | 79.9% | 62% | -82.7% (active) | -49.9% (active) | -65.1% (active) | -67.5% (active) | 67.3% | 1.2% (active)
15 | CCOCC(O)(c1ccc(Cl)cc1)c1ccc(Cl)cc1 | 100% | 107% | 103% | 84.4% | 112% | 105% | 101% | 112% | 109% | 99.7% | 98.5% | 115% | 102% | 97.4% | 110% | 93% | 109% | 90.4%
16 | Oc1[nH]c2ccc(Cl)cc2c1/C=c1/ccc2c(c1)N=C(c1ccc(F)cc1)N=2 | 8.49% (active) | 69.2% | 84.7% | 103% | 79.4% | 87.4% | 5.76% (active) | 72% | 68.1% | 44.3% | 62.6% | 27.8% | -44% (active) | 19.3% | 10.6% | 9.48% (active) | 74% | 48.6%
17 | CCOC(=O)C(Nc1ccccc1)C(=O)OCC | 106% | 106% | 105% | 100% | 93% | 105% | 92.3% | 129% | 117% | 102% | 102% | 95.1% | 110% | – | 95.8% | 101% | 103% | 115%
